# Where two headings read alike, the source gives them in different places.
# Experiments:
# Set-up in all cases: species or system human, MV4-11 + K-562 + COLO205 + SK-N-BE2 + OVCAR-8
# ACVR1B = conditions: read-out: apparent Kd, compound concentrations: 100 nM and 1000 nM (sheet 'Samples'), n = 1
# ACVR1 = conditions: read-out: apparent Kd, compound concentrations: 100 nM and 1000 nM (sheet 'Samples'), n = 1
# CDK16 = conditions: read-out: apparent Kd, compound concentrations: 100 nM and 1000 nM (sheet 'Samples'), n = 1
# CDKL5 = conditions: read-out: apparent Kd; compound concentrations: 100 nM and 1000 nM (sheet 'Samples'), CATDS: 3.80366995063171E-2; n = 1
# CSK = conditions: read-out: apparent Kd, compound concentrations: 100 nM and 1000 nM (sheet 'Samples'), n = 1
# DDR1 = conditions: read-out: apparent Kd; compound concentrations: 100 nM and 1000 nM (sheet 'Samples'), CATDS: 1.30172526981645E-2; n = 1
# EGFR = conditions: read-out: apparent Kd, compound concentrations: 100 nM and 1000 nM (sheet 'Samples'), n = 1
# FRK = conditions: read-out: apparent Kd, compound concentrations: 100 nM and 1000 nM (sheet 'Samples'), n = 1
# LYN = conditions: read-out: apparent Kd, compound concentrations: 100 nM and 1000 nM (sheet 'Samples'), n = 1
# SIK2 = conditions: read-out: apparent Kd, compound concentrations: 100 nM and 1000 nM (sheet 'Samples'), n = 1
# SRC = conditions: read-out: apparent Kd, compound concentrations: 100 nM and 1000 nM (sheet 'Samples'), n = 1
# AKT2 = conditions: read-out: apparent Kd, compound concentrations: 100 nM and 1000 nM (sheet 'Samples'), n = 1
# AURKB = conditions: read-out: apparent Kd, compound concentrations: 100 nM and 1000 nM (sheet 'Samples'), n = 1
# EPHA1 = conditions: read-out: apparent Kd, compound concentrations: 100 nM and 1000 nM (sheet 'Samples'), n = 1
# FLT3 = conditions: read-out: apparent Kd, compound concentrations: 100 nM and 1000 nM (sheet 'Samples'), n = 1
# DYRK1A = conditions: read-out: apparent Kd; compound concentrations: 100 nM and 1000 nM (sheet 'Samples'), CATDS: 9.0282965342826302E-2; n = 1
# GSK3A = conditions: read-out: apparent Kd; compound concentrations: 100 nM and 1000 nM (sheet 'Samples'), CATDS: 2.2236241466677201E-2; n = 1
# GSK3B = conditions: read-out: apparent Kd; compound concentrations: 100 nM and 1000 nM (sheet 'Samples'), CATDS: 1.84231194054994E-2; n = 1
# ACAD11 = conditions: read-out: apparent Kd; compound concentrations: 100 nM and 1000 nM (sheet 'Samples'), CATDS: 2.2498747845654098E-2; n = 1
# MAPK14 = conditions: read-out: apparent Kd; compound concentrations: 100 nM and 1000 nM (sheet 'Samples'), CATDS: 2.8626143180457999E-2; n = 1
smiles,measurement,setting,value
CC(C)c1nc(-c2cccc(NS(=O)(=O)c3ccccc3)c2)c(-c2ccnc(Nc3ccc4c(c3)CN(C)CC4)n2)s1 [GSK1649598A],potency estimated from few doses,ACVR1B; CATDS: 1.6553743316138101E-2,628 nM
same,potency estimated from few doses,ACVR1; CATDS: 1.3619919375172601E-2,1250 nM
same,potency estimated from few doses,CDK16; CATDS: 3.5928247701673299E-2,112 nM
same,potency estimated from few doses,CDKL5,101 nM
same,potency estimated from few doses,CSK; CATDS: 1.8899514592430999E-2,433 nM
same,potency estimated from few doses,DDR1,1520 nM
same,potency estimated from few doses,EGFR; CATDS: 2.2005426873151199E-2,298 nM
same,potency estimated from few doses,FRK; CATDS: 2.08537323275855E-2,338 nM
same,potency estimated from few doses,LYN; CATDS: 2.0380924471609701E-2,358 nM
same,potency estimated from few doses,SIK2; CATDS: 1.6344481967555599E-2,653 nM
same,potency estimated from few doses,SRC; CATDS: 1.45663528778369E-2,960 nM
Cc1cccc(Nc2nc(NCCN)ncc2C(N)=O)c1 [GSK1292139B],potency estimated from few doses,SIK2; CATDS: 8.4015516979832894E-2,925 nM
Cl.Cl.Cl.c1ccc(Oc2ccc(Nc3ccnc4cc(-c5ccc(CN6CCNCC6)o5)ccc34)cc2)nc1.c1ccc(Oc2ccc(Nc3ccnc4cc(-c5ccc(CN6CCNCC6)o5)ccc34)cc2)nc1 [GW567142A],potency estimated from few doses,AKT2; CATDS: 1.7589072796327002E-2,1790 nM
same,potency estimated from few doses,AURKB; CATDS: 2.12373497583834E-2,952 nM
same,potency estimated from few doses,CDK16; CATDS: 1.6285845495215501E-2,2450 nM
same,potency estimated from few doses,EGFR; CATDS: 4.6801095990659902E-2,143 nM
same,potency estimated from few doses,EPHA1; CATDS: 3.01720788002969E-2,372 nM
same,potency estimated from few doses,FLT3; CATDS: 3.3367464965841198E-2,294 nM
same,potency estimated from few doses,FRK; CATDS: 2.55518807835587E-2,566 nM
same,potency estimated from few doses,LYN; CATDS: 2.5031582152460801E-2,598 nM
same,potency estimated from few doses,SRC; CATDS: 6.9151530133692504E-2,70.8 nM
CS(=O)(=O)CCNCc1ccc(-c2ccc3ncnc(Nc4ccc(OCc5cccc(F)c5)c(C(F)(F)F)c4)c3c2)o1 [GW576484X],potency estimated from few doses,AKT2; CATDS: 4.5987801057845099E-2,2420 nM
same,potency estimated from few doses,EGFR; CATDS: 4.6980711652152798E-2,2290 nM
O=C1N=C(NCc2ccccc2)S/C1=C\c1ccc2ncccc2c1 [RO4442080-000],potency estimated from few doses,DYRK1A,1320 nM
Cc1ccc(O)cc1Nc1ccnc2ccc(C(C)(C)C)cc12 [GW856805X],potency estimated from few doses,EPHA1; CATDS: 0.48562635988047498,1.03 nM
same,potency estimated from few doses,FRK; CATDS: 5.5452484233419301E-2,44.2 nM
Cc1cc(O)cc(C)c1/C=C/c1cncc(-c2nn[nH]n2)c1.Cl [GW441806A],potency estimated from few doses,ACVR1; CATDS: 0.132778001486796,85.5 nM
same,potency estimated from few doses,SIK2; CATDS: 4.4020639379416998E-2,1540 nM
CN(C)Cc1ccc(-c2ccc3c(Nc4ccc(Oc5ccccn5)cc4)ccnc3c2)o1 [GW567148X],potency estimated from few doses,AURKB; CATDS: 1.8860841823088701E-2,1200 nM
same,potency estimated from few doses,CSK; CATDS: 1.6993908707239901E-2,1760 nM
same,potency estimated from few doses,EPHA1; CATDS: 2.4503846064608301E-2,577 nM
same,potency estimated from few doses,FLT3; CATDS: 2.7806184989220401E-2,433 nM
same,potency estimated from few doses,FRK; CATDS: 2.1087873700944799E-2,850 nM
same,potency estimated from few doses,GSK3A,736 nM
same,potency estimated from few doses,GSK3B,1300 nM
same,potency estimated from few doses,LYN; CATDS: 2.6094910864106001E-2,499 nM
same,potency estimated from few doses,SRC; CATDS: 3.3500581656618303E-2,297 nM
O=S(=O)(CCOCc1ccc(-c2ccc3ncnc(Nc4ccc(OCc5cccc(F)c5)c(Cl)c4)c3c2)o1)c1ccccc1 [GW615311X],potency estimated from few doses,ACAD11,2280 nM
same,potency estimated from few doses,ACVR1B; CATDS: 3.6359113991721197E-2,818 nM
same,potency estimated from few doses,ACVR1; CATDS: 2.7247604336379499E-2,1430 nM
same,potency estimated from few doses,AKT2; CATDS: 2.19467490651379E-2,2450 nM
same,potency estimated from few doses,CSK; CATDS: 2.6624527430589399E-2,1510 nM
same,potency estimated from few doses,EGFR; CATDS: 3.2602064025644098E-2,997 nM
same,potency estimated from few doses,FRK; CATDS: 2.9445586686104801E-2,1220 nM
same,potency estimated from few doses,MAPK14,1290 nM
same,potency estimated from few doses,SRC; CATDS: 2.9038399213399499E-2,1250 nM

# From PMC11062922 (Nature Chemical Biology, 2023)
